According to publication PMC5540273 (PLoS ONE, 2017):

What was measured:
Details in all cases: concentration: 1 μM, replicates: in singlicate; n = 1
HPK1 = test system: HPK1
HUNK = test system: HUNK
ICK = test system: ICK
IGF1R = test system: IGF1R
IKK-alpha = test system: T1, IKK-alpha
T1 construct: gene CHUK

IKK-beta = test system: T2, IKK-beta
T2 construct: gene IKBKB

IKK-epsilon = test system: T3, IKK-epsilon
T3 construct: gene IKBKE

INSRR = test system: INSRR
INSR = test system: INSR
IRAK1 = test system: IRAK1
IRAK3 = test system: IRAK3
IRAK4 = test system: IRAK4
ITK = test system: ITK
[1] = test system: JAK1(JH1domain-catalytic)
[2] = test system: JAK1(JH2domain-pseudokinase)
[3] = test system: JAK2(JH1domain-catalytic)
[4] = test system: JAK3(JH1domain-catalytic)
JNK1 = test system: T4, JNK1
T4 construct: gene MAPK8

JNK2 = test system: T5, JNK2
T5 construct: gene MAPK9

JNK3 = test system: T6, JNK3
T6 construct: gene MAPK10
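Also: KINOMEscan kinase panel screen.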

Structure (SMILES)	%Inh (HPK1)	%Inh (HUNK)	%Inh (ICK)	%Inh (IGF1R)	%Inh (IKK-alpha)	%Inh (IKK-beta)	%Inh (IKK-epsilon)	%Inh (INSRR)	%Inh (INSR)	%Inh (IRAK1)	%Inh (IRAK3)	%Inh (IRAK4)	%Inh (ITK)	%Inh [1]	%Inh [2]	%Inh [3]	%Inh [4]	%Inh (JNK1)	%Inh (JNK2)	%Inh (JNK3)
NCC(NC(=O)c1cc(-c2cn[nH]c2)c(-c2ccnc3[nH]ccc23)s1)c1ccccc1.O=C(O)C(F)(F)F.O=C(O)C(F)(F)F (stereo not drawn) [GSK1325775]	63%	0%	3%	0%	54%	79%	24%	0%	3%	93.6%	0%	21%	7%	45%	11%	95.7%	100%	40%	7%	12%
NS(=O)(=O)CCc1cccc(Nc2nccc(-c3c(-c4cccc(NC(=O)c5c(F)cccc5F)c4)nn4ccccc34)n2)c1 [GSK336735]	56%	0%	0%	73%	0%	0%	33%	62%	39%	0%	16%	9%	20%	18%	0%	0%	77%	36%	55%	16%
Nc1nc(-c2ccc3c(N)n[nH]c3c2)cc(N2CCCC2)n1 [GSK2227430]	39%	0%	0%	0%	0%	0%	40%	0%	0%	0%	0%	2%	0%	0%	11%	0%	0%	5%	12%	0%
N#Cc1ccc(-c2cc(-c3c[nH]nc3-c3ccccn3)ccn2)cc1 [GW693028]	38%	0%	11%	22%	25%	19%	0%	0%	1%	39%	0%	22%	9%	22%	0%	9%	0%	34%	59%	69%
COc1ccc(COc2cc(-n3cnc4ccccc43)sc2C(N)=O)cc1 [GSK1024304]	45%	14%	0%	8%	0%	17%	0%	0%	13%	0%	2%	2%	14%	0%	0%	0%	0%	18%	33%	10%
CCc1nc(-c2cccc(C)c2)c(-c2ccnc(NCc3ccccc3)c2)s1	0%	0%	0%	0%	15%	2%	0%	9%	0%	0%	0%	0%	13%	7%	31%	0%	4%	0%	8%	20%
O=C(NCCNc1ccnc(Nc2ccc(F)cc2)n1)Nc1ccccc1F [GSK1379880]	33%	0%	0%	0%	0%	0%	0%	0%	0%	15%	0%	11%	30%	23%	0%	11%	0%	32%	19%	11%
CN1c2ccc(NCc3ccc(F)cc3)cc2-c2c(cnn2C)S1(=O)=O	26%	52%	0%	0%	0%	0%	0%	16%	0%	0%	0%	0%	0%	0%	11%	1%	0%	0%	0%	0%
CCn1cnc2c(N)ncnc21 [GW345098]	0%	4%	0%	3%	0%	4%	0%	0%	10%	0%	10%	0%	16%	10%	19%	7%	17%	16%	0%	0%
